Screening data deposited in PubChem BioAssay by National Center for Advancing Translational Sciences (NCATS).
This is a sample that favours compounds with a hit; in the whole collection about 15% have one here.
Sm TGR inh: blocks Schistosoma mansoni thioredoxin glutathione reductase | 3% of 360,000 active | Q962Y6 | AID 485364 | Potency, µM (titrated, usually from 114 µM), inactives show at the top dose activity change, negative = inhibition, usual class: inhibitors | purified TGR, DTNB reduction, TNB absorbance 405 nm; further: potency means the concentration at half of the fitted maximal effect; on the % scale 0 is the no-effect control and ±100 the full control effect; nearly all actives have a fitted effect of over 60% in size
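First, TGR (20 nM dispensed) and NADPH were mixed with compound. Second, a 15 min room-temperature incubation followed. Third, further NADPH and then DTNB were added to start the reaction. Finally, TNB absorbance was monitored kinetically.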
HCV inh: HCV inhibition. Huh7.5.1 HCVcc-Cre infection, luciferase reporter, 44 h. Potency, µM (titrated, usually from 41.8 µM), for inactives: at the top dose activity change, negative = inhibition, actives largely listed as inhibitors. 3.4% of 340,000 active. AID 651820; further: potency means the concentration at half of the fitted maximal effect; on the % scale 0 is the no-effect control and ±100 the full control effect
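HCVcc-Cre virus at an moi near 0.5 was added right after compound to cells cultured 4 h from seeding (1,000 cells/well). Luciferase activity was determined 44 h later, 15 min after substrate addition at RT.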
HCMV antiviral: human cytomegalovirus inhibition; activity change, negative = inhibition, % at 57.5 µM; 4.5% of 410,000 active; HFF cells, HCMV-luciferase reporter, 72 h; active compounds read low; in the data active means activity change below about -60%; inconclusive means no clear call, values can overlap the other calls; inactive means above about -39%; further: on the % scale 0 is the no-effect control and ±100 the full control effect
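Inhibition of viral replication was scored as loss of reporter luminescence in HFFs infected with HCMV-luciferase (MOI 1 PFU/cell) for 72 h; compounds tested at 2 doses, normalized to buffer and Salinomycin controls.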
Pf growth 48h: inhibits P. falciparum growth in the first generation, 48 h; P. falciparum luciferase growth in erythrocytes, 48 h; Potency, µM (doses to about 28.7 µM), for inactives: top-dose activity change, negative = inhibition, actives largely listed as inhibitors; 5.9% of 310,000 active; AID 504832; further: potency means the concentration at half of the fitted maximal effect; on the % scale 0 is the no-effect control and ±100 the full control effect
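Here the parasites carry a stable luciferase gene and grow inside erythrocytes in Albumax-based RPMI medium with compound for one erythrocytic cycle. Activity is scored as loss of luminescent signal.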
SARS PLP yeast: blocks SARS-CoV papain-like protease in a yeast assay | S. cerevisiae expressing SARS-CoV PLpro, growth rescue | AID 485353 | 0.19% of 330,000 active | Potency, µM (series often up to 32.9 µM), for the others: at the top dose activity, positive = growth rescue, most hits filed as activators; calls by dose curve; further: potency means the concentration at half of the fitted maximal effect; 0% is about no effect; nearly all actives have a fitted effect of over 55% in size
Pf growth 96h: P. falciparum growth inhibition at 96 hour, primary screen for plastid delayed-death inhibitors. 6.9% of 320,000 active. P. falciparum luciferase reporter growth, 96 h. AID 504834. Potency, µM (titrated, usually from 28.7 µM), for inactives: at the top dose activity change, negative = inhibition, hits mostly inhibitors; further: potency means the concentration at half of the fitted maximal effect; on the % scale 0 is the no-effect control and ±100 the full control effect
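Delayed-death screen, second-generation endpoint: infected erythrocytes, 2% hematocrit, 0.05% parasitemia final; 96 hours at 37 C, 5% CO2; luciferase detection reagent; luminescence decrease equals reduced growth.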
* marks the source's active call; other numbers are inactive results; ? = inconclusive; / = not tested or not shown; [ ] = remark or other dose. Unless noted, the call rests on the fitted dose curve; in most records, active means well fitted curve in the direction sought with a large enough effect; inconclusive means small, poorly fitted or top-dose-only effect, or another doubt; inactive means no such curve, though single readings can be large; an effect the other way counts as inactive or inconclusive.

SMILES	Sm TGR inh	HCV inh	HCMV antiviral	Pf growth 48h	SARS PLP yeast	Pf growth 96h
c1cncc(-c2nc(NCc3ccco3)c3ccccc3n2)c1	25µM*	10µM*	35	12µM*	?	35%
O=C(NC(=S)NCc1ccccc1)c1cccs1	79µM*	-10%	-8	-18%	?	15%
CCOc1ccccc1C(=O)NCC(=O)N(C)Cc1ccccc1C	-12%	5%	-16	10µM*	1%	13µM*
COc1ccccc1CNC(=O)CCC(=O)n1ncc2cc(C)ccc21	-28%	10%	5	8%	3%	2.6µM*
Oc1cccc(Nc2c3ccccc3nc3ccccc23)c1	-30%	?	-100*	?	-13%	-11%
C=C(C)[C@H]1Cc2c(ccc3c2O[C@@H]2COc4cc(OC)c(OC)cc4[C@@H]2C3=O)O1	/	/	/	?	/	6.7µM*
COc1ccc(-n2c(=O)c3c4c(sc3n(Cc3ccc(F)cc3)c2=O)CCCC4)c(OC)c1	-3%	/	-9	/	/	/
CCN(c1ccccc1)S(=O)(=O)c1ccc(C(=O)Nc2ncccc2C)cc1	5%	?	-16	?	2%	-1%
CN(C)c1ccc(C(CNS(=O)(=O)c2ccc(Br)cc2)N2CCCC2)cc1 (stereo unspecified)	-1%	/	-1	/	/	/
Cc1nn(-c2ccc(Cl)cn2)c2c1C(=O)CC(C)(C)C2Br (stereo unspecified)	/	?	-24	/	/	/
COc1ccc(CCNCC(O)COc2ccc(OC)cc2C(C)(C)C)cc1 (stereo unspecified)	-9%	?	-16	2.3µM*	-3%	2.3µM*
CCOc1ccc(OCC)c(NC(=O)c2nnn(Cc3cc(Br)ccc3OC)c2N)c1	9%	/	3	/	/	/
c1ccc(Cn2nnc3c(N4CCC5(CC4)OCCO5)ncnc32)cc1	-14%	?	35	-9%	2%	12µM*
C=CS(=O)(=O)N[C@@H](CSSC[C@H](NS(=O)(=O)C=C)C(=O)OC)C(=O)OC	/	/	-25	/	/	/
COc1ccc(N(C(=O)c2snc(C(N)=O)c2N)C(C(=O)NCc2ccccc2)c2ccc(F)cc2)c(OC)c1 (stereo unspecified)	-1%	?	-80*	10µM*	5%	25%
S=C(Nc1cccc(Cl)c1)Nc1ccccc1Oc1ccccc1	7%	?	-33	21%	-5%	12µM*
COc1ccccc1NC(=O)CSc1ncn[nH]1	-28%	10%	-15	-4%	5%	0%
CCCCCCCNC(=O)C1(CC2CC(c3ccc(Cl)cc3)=NO2)CCN(C(=O)C2(C)CC2)CC1 (stereo unspecified)	-3%	-3%	/	?	-20%	?
COC(=O)c1ccccc1NC(=O)c1nc(-c2ccc(Cl)cc2)n2c1CCCCC2	-3%	/	8	/	/	/
CC(C)C(c1nnnn1C1CCCC1)N1CCc2ccccc21 (stereo unspecified)	-21%	-6%	-31	?	2%	?
Cc1nc(N2CCC(C)CC2)c2c(C)c(C(=O)Nc3ccc4c(c3)OCCO4)sc2n1	1%	4%	0	?	-16%	?
Cc1ccc(NC(=O)C2CCCC2)cc1Cl	/	1%	-11	/	/	/
Cc1ccc(CNC(=O)c2ccc(N3CCC4(CC3)CC(c3cccc(Br)c3)=NO4)c([N+](=O)[O-])c2)cc1	5%	-18%	7	?	0%	?
NS(=O)(=O)c1ccc(CCNC(=O)CNC(=O)C2CCCCC2)cc1	15%	13%	-1	10%	18%	12µM*
COC(=O)CN1C(=S)N(Cc2ccccc2)C(=O)C1CC(=O)Nc1ccc(OC)cc1 (stereo unspecified)	-1%	-3%	-10	4.1µM*	3%	20%
SMILES	Sm TGR inh	HCV inh	HCMV antiviral	Pf growth 48h	SARS PLP yeast	Pf growth 96h
Cc1c(C(=O)N(C)C)sc2c1c(=O)n(-c1ccc(Cl)c(Cl)c1)c(=O)n2Cc1ccc(F)cc1	5%	/	27	/	/	/
O=C1N/C(=N\N=C\c2cccs2)SC1Cc1cccc(Cl)c1 (stereo unspecified)	8%	?	-6	13µM*	-1%	8%
O=S1(=O)CC(N2CCN(CCO)CC2)CN1Cc1ccccc1 (stereo unspecified)	/	/	-10	/	/	/
CCOC(=O)N1CCC(NS(=O)(=O)c2ccc(NC(C)=O)c(Cl)c2)CC1	3%	6.3µM*	-39	51%	1%	-7%
Cc1ccc(NC(=O)c2ccc([N+](=O)[O-])o2)cc1C	?	13µM*	?	?	-33%	36%
CCn1c2ccccc2c2cc(NC(=O)CSc3nnc(-c4ccc(OC)c(OC)c4)n3N)ccc21	-25%	3%	6	?	-23%	?
Nc1cc(SCc2ccc([N+](=O)[O-])cc2)ncn1	/	7%	14	/	/	/
c1ccc(CCn2nnnc2C(c2cccnc2)N2CCOCC2)cc1 (stereo unspecified)	8%	16%	57	-14%	1%	2.6µM*
O=C(CCC(=O)N/N=C/c1c[nH]c2ccccc12)NCc1ccccc1	-16%	30%	64	1%	1%	?
O=C(c1ccc(NS(=O)(=O)c2cccc(C(F)(F)F)c2)cc1)N1CCCC1	-13%	6%	-4	0%	12%	10µM*
O=[N+]([O-])c1ccc(N2CCN(c3ccccc3O)CC2)c(Cl)c1	1%	?	5	?	-30%	?
Cc1ccc2nc(Nc3cccc(C(F)(F)F)c3)c3nnnn3c2c1	-2%	/	10	/	/	/
COc1ccc([N+](=O)[O-])cc1N(CC(=O)NCCCOC(C)C)S(C)(=O)=O	15%	10%	-19	1%	1%	?
COc1cc2c(cc1OC)C(C)N(C(=O)c1cc3c(C)cc(C)cc3[nH]1)CC2 (stereo unspecified)	-9%	22µM*	-30	10µM*	-6%	13µM*
O=C1CCCc2cc3c(cc21)CC1(C3)Cc2cc3c(cc2C1)C(=O)CCC3	10%	11µM*	-81*	5.2µM*	1%	?
Nc1nc2ncccn2c1-c1ccc(C(F)(F)F)cc1	/	/	-14	/	/	/
O=S(=O)(Nc1ccc(Cl)c(Cl)c1)N1CCOCC1	1%	24%	32	7%	-1%	4.7µM*
CCc1ccc2occ(CC(=O)Nc3ccccc3C(F)(F)F)c2c1	0%	/	7	/	/	/
COc1cccc(C(C2=C(O)CC(C)(C)CC2=O)C2C(=O)CC(C)(C)CC2=O)c1 (stereo unspecified)	?	4%	-65*	7%	23%	11%
O=C(NNS(=O)(=O)c1ccccc1)c1ccc([N+](=O)[O-])cc1	0%	-8%	31	18%	/	15µM*
COc1ccc(CCNC(=O)CCn2cccc2)cc1OC	-2%	?	-3	7%	5%	32%
